# Source: PubChem
# The sample as a whole holds a higher share of hits than the screen did.
# Pf Dd2 growth = qHTS Primary assay for Inhibitors of Plasmodium falciparum Dd2 growth in vitro; P. falciparum Dd2 growth, SYBR Green, 72 h; Potency, µM (top dose mostly 28.9 µM), inactives show at the highest dose activity, negative = inhibition, actives largely listed as inhibitors; hit rate 4.3% among 120,000; AID 1347417, 2020; active = well fitted inhibition curve with a large enough effect;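 also: plate controls were DMSO vehicle for no effect and reference drug for full effect; nearly all actives have a fitted effect of over 65% in size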
#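 Infected erythrocytes (Dd2, 0.3% parasitemia, 2.5% hematocrit final) are added to compound in RPMI-1640/Albumax II medium, grown 72 h at 37C in low oxygen, then lysed with saponin/Triton-X containing SYBR Green and read by fluorescence.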
# Numbers without * were called inactive; i = inactive; [ ] = dose if it differs, or a comment. Potency is read from the fitted curve at half-maximal effect.
SMILES,Pf Dd2 growth
CCOC(=O)C1=C(CN(CC)Cc2ccccc2)NC(=O)NC1c1ccc(OC)cc1 (centres undefined),i
Cc1cccc(CNC(=O)c2ccc3c(c2)N(C)C2CCCCN2C3=O)c1 (centres undefined),3.98µM*
COCCN(CCOC)CC[C@@H]1CC[C@H](O)[C@@H](C(=O)NC2CCCCC2)O1,-12.4%[44.1 µM]
O=C(Nc1ccc(C(F)(F)F)cc1)C1CCCN(S(=O)(=O)c2cccc3cccnc23)C1 (centres undefined),11.2µM*
O=C(c1ccc2c(c1)N(Cc1ccc(Cl)cc1)C(=O)c1ccccc1S2(=O)=O)N1CCN(Cc2ccccc2)CC1,i
CC(C)CN1C(=O)c2ccccc2C(C(=O)Nc2ccc(C(N)=O)cc2)C12CCCCC2 (centres undefined),12.6µM*
CCc1ccc(-c2cn3c(n2)sc2cc(C(=O)NCC(C)c4ccccc4)ccc23)cc1 (centres undefined),-1.5%
CCN(CC)C(=O)[C@@H]1CCC[C@@H](NC(=O)c2cc(C)n(C)n2)CN(C)C(=O)C1,-23.8%[44.1 µM]
O=C(c1nc(-c2ccc(F)cc2)c2cnccn12)N1CCN(c2ncccn2)CC1,i
O=C(Nc1ccc(Br)cc1F)c1cc(S(=O)(=O)NC2CCCCC2)ccc1F,-15.5%
Cc1cc(F)ccc1NC(=O)Cn1nc(N2CCN(c3ccccc3)CC2)ccc1=O,8.7%
O=C(Cc1ccsc1)Nc1ccc(-c2nnc3n2CCCC3)cc1,-9.6%
CCCNC(=O)C1CC(c2ccccc2F)=NO1 (centres undefined),3.6%
COCCOC1CN(C2CCN(Cc3cccc(F)c3)CC2)C12CCCCC2 (centres undefined),3.55µM*
Cc1ccc(Cl)cc1N1CCN(C(=O)CCc2nnc3n(C)c(=O)c4ccccc4n23)CC1,-18.6%
Cn1nc(C(=O)N2CCC3(CC2)N=C(c2cccc(Br)c2)NO3)c2ccccc21,i
Cc1ccccc1S(=O)(=O)N1CCC(CCC(=O)N2CCc3ccccc3C2)CC1,i
CCOCC(=O)N1CCC(N2CC(OCC3CC3)C23CCCCC3)CC1 (centres undefined),5.01µM*
CCCc1nc(C(=O)NCC(C)Cn2nc(C)cc2C(F)(F)F)cs1 (centres undefined),-19.5%
COc1ccc(CN2CC3(CCN(C(=O)Nc4ccccc4)CC3)C2=O)cc1,-7.1%
CNc1cc(C2CC(NC(=O)CCn3c(C)cccc3=O)C2)nc(N)n1 (centres undefined),-8.3%
Cc1ccc2c(c1)c(=O)c(C(=O)c1ccc3c(c1)OCO3)cn2Cc1ccc(Cl)cc1,12.6µM*
COc1ccccc1CC(=O)Nc1ccc2nc(N3CCC(C)CC3)cc(C)c2c1,2.8%
Fc1ccc(Cn2ccnc2-c2ccccn2)c(Cl)c1,-16.3%
CC(C)Oc1cccc2c1c(NC(=O)C1CC(=O)N(C)C1)nn2Cc1ccccc1 (centres undefined),-11.2%
SMILES,Pf Dd2 growth
O=C(NC[C@H]1O[C@@H]2C[C@@H](CC(=O)N3CCC(F)(F)C3)O[C@@H]2[C@@H]1O)Nc1cccc(Cl)c1,i
CC(=O)N1CC2(CCN(Cc3ccccn3)CC2)Cc2ccccc21,-12.1%
Cc1nc(N)nc(C)c1CC(=O)N1CC2(CCNCC2)CC1C(=O)O (centres undefined),-10.6%
CCOc1ccc(-c2csc3ncnc(Nc4cccc(O)c4)c23)cc1,10µM*
CCc1cccc2c(C(CC(=O)NC(C)C(C)C)c3ccc(OC)c(OC)c3)c[nH]c12 (centres undefined),-4.5%
CCOC(=O)c1cc(-c2ccccc2)n(CCC(=O)NCCc2ccc(OC)c(OC)c2)c1C,-8.1%
O=[S+]([O-])(c1cccc(C(F)(F)F)c1)N1CCc2nc(C3CC3)nc(-c3ccc(Cl)cc3)c2C1,-11.1%
CC(=O)Nc1ccc(NC(=O)Cn2cccc2-c2nc(-c3ccc(F)cc3)no2)cc1,-17.8%
O=C(O)Cn1nc(-c2ccccc2)nc1C1CC(=O)N(Cc2cccnc2)C1 (centres undefined),-0.6%
Cc1cc(C(=O)N[C@H](C)c2onc(-c3cccnc3)c2C(=O)O)no1,9.1%[44.1 µM]
Cc1ccc(C)c(NC(=O)Cn2c(=O)n(Cc3ccc4c(c3)OCO4)c(=O)c3ccc(C(=O)NC4CCCCC4)cc32)c1,i
O=C1N(c2ccccc2)c2ccccc2C12CCN(Cc1ccccc1)C2 (centres undefined),11.2µM*
COCCCNC(=O)N1CC(c2nc(CCOCC3CCOCC3)no2)C1,12.0%
CCn1cnnc1CC1CCN(S(=O)(=O)c2ccccc2C)CC1,-18.5%
COc1ccc(C(=O)c2cn(Cc3cccc(C)c3)c3cc4c(cc3c2=O)OCO4)cc1,-7.3%
C[C@@H]1CN(C(=O)Cc2cc3c(cc2Cl)OCCO3)C[C@]1(C)O,3.1%
COc1cccc(CN2CCCCCCNC(=O)CC2c2ccccc2)c1OC (centres undefined),7.94µM*
O=C(c1ccccn1)N1CCC(N2CC(OCC3CC3)C23CCOCC3)CC1 (centres undefined),-8.4%
COc1ccc(CNC(=O)N2C[C@@H](Oc3cccnc3)C[C@@H]2C(=O)N2CCOCC2)cc1,5.2%
COc1ccc(-c2onc(C)c2C)cc1S(=O)(=O)NCc1ccc(Br)cc1,23.9%
CCC(=O)N1CCc2sc(C(=O)NCc3ccc(C)cc3)cc2C1,i
O=C(c1ccc(C(F)(F)F)cc1)N1CCC2(C1)C(=NC1CCCCC1)NC(=O)N2c1cc(F)cc(F)c1 (centres undefined),8.91µM*
CC(C)Cc1cn(CC2CCCN(C(=O)c3n[nH]c4c3CCCC4)C2)nn1 (centres undefined),-3.4%
CN(C)CCNC(=O)C1CCN(Cc2cc3ccccc3n2Cc2ccccc2)CC1,6.31µM*
O=C(CC(F)(F)F)N1CCC(N2C(=O)C(O)C23CCCCC3)CC1 (centres undefined),-7.2%
SMILES,Pf Dd2 growth
O=c1[nH]nc2n1CCN(Cc1ccc3c(c1)CCO3)CC2,10.3%
COCCN1CCCN(C(=O)c2cccc(F)c2)c2ccccc21,i
COc1cc(F)ccc1-c1cc(C(=O)NCCc2cnc[nH]2)c2c(c1)N(C)CCO2,-13.5%[44.1 µM]
CC(=O)Nc1ccc(C(=O)N2CCC3(CC2)CN(C(=O)NC(C)C)Cc2ccccc2O3)cc1,13.3%
O=C(Cc1c[nH]c2ncc(-c3ccccc3F)cc12)NCc1cccnc1,-2.4%[44.1 µM]
CCS(=O)(=O)N(C1CC1)C1CCOC2(CCN(C(=O)Cc3ccccc3)CC2)C1 (centres undefined),28.9%
CCOc1ccccc1C1NC(=O)N(CC(=O)Nc2ccccc2)C2=C1C(=O)OC2 (centres undefined),i
CCOC(=O)C1(Cc2ccc(F)cc2F)CCCN(C(=O)c2c(C)nc3ncccn23)C1 (centres undefined),-11.9%
COc1ccc(-c2nc3c(C)cccc3cc2CN2CC[C@@H](O)C2)cc1,-25.2%
Cc1c(C(=O)OC2CCCCCC2)[nH]c2c1C(=O)CC(c1ccc(Cl)cc1)C2 (centres undefined),-9.1%
CC1CCC2(CC1)NC(=O)N(CC(=O)N1CCCCC1)C2=O (centres undefined),5.0%
Cn1nc2n(c1=O)CCC(NS(=O)(=O)c1ccc3c(c1)CCCC3)CC2 (centres undefined),i
CC(C)c1nc2c(c(-c3ccc(O)cc3)n1)CCN(Cc1cccc3ccccc13)CC2,3.16µM*
COc1ccc(CNC(=O)C(C)n2ccc3cc(S(=O)(=O)N4CCCC4)ccc32)cc1OC (centres undefined),i
Cc1nn2c(c1-c1ccccc1Oc1ccccc1)N(C(=O)c1ccccc1)CCC2,i
